The source made the active and inactive calls.
Columns and labels:
[1] = compound effects on lung adenocarcinoma cell viability – A549, calcein-AM fluorescence, 48 h, basal, profiling panel (AID 1162); settings: higher = more signal
[2] = compound effects on differentiated 3T3-L1 adipocyte viability – cell-based, 3T3-L1 adipocytes, calcein-AM fluorescence, 48 h, basal, profiling panel (AID 1163); settings: 3T3-L1 adipocytes viability, higher = more signal
[3] = compound effects on hepatocellular carcinoma cell viability – HepG2, calcein-AM fluorescence, 48 h, basal, profiling panel (AID 1164); settings: higher = more signal
[4] = compound effects on multiple myeloma cell viability – MM1S, calcein-AM fluorescence, 48 h, basal, profiling panel (AID 1165); settings: higher = more signal;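 further: viability of MM1S multiple myeloma cells under basal unstimulated conditions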
[5] = calcein-AM signal in unstimulated myeloma cells – cell-based, calcein-AM fluorescence, 48 h, PK04 Diversity Set, profiling panel (AID 1166); settings: RPMI8226 myeloma viability, higher = more signal;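 further: cells grown under basal conditions without added stimulus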
[6] = JC-1 mitochondrial signal, unstimulated HepG2 cells – cell-based, JC-1 fluorescence, 24 h, 100 nL compound, profiling panel (AID 1167); settings: HepG2 mitochondrial potential, higher = more signal
[7] = JC-1 mitochondrial signal, unstimulated adipocytes – cell-based, JC-1 fluorescence, 3T3-L1 adipocytes, 24 h, 100 nL compound, profiling panel (AID 1168); settings: JC-1 mitochondrial fluorescence, higher = more signal, called active from +8 up or from −8 down
[8] = JC-1 mitochondrial signal, unstimulated myeloma cells – cell-based, JC-1 fluorescence, RPMI8226, 24 h, 100 nL compound, profiling panel (AID 1169); settings: JC-1 mitochondrial potential fluorescence, higher = more signal
[9] = JC-1 mitochondrial signal, unstimulated MM1S myeloma – cell-based, JC-1 fluorescence, 24 h, 100 nL compound, profiling panel (AID 1170); settings: MM1S mitochondrial potential, higher = more signal
[10] = resazurin metabolic signal in A549 cells – cell-based, resazurin fluorescence, 24 h, PK04 Diversity Set, profiling panel (AID 1171); settings: A549 viability, higher = more signal, called active from +8 up or from −8 down
Further: test concentration not given here.

SMILES | z-score [1] | z-score [2] | z-score [3] | z-score [4] | z-score [5] | z-score [6] | z-score [7] | z-score [8] | z-score [9] | z-score [10]
Cc1ccc(F)cc1S(=O)(=O)N[C@@H]1CCN(Cc2ccc(CC(C)C)cc2)C1 | -0.815 | -0.537 | -1.8 | -3.34 | -3.56 | -1.08 | -0.545 (inactive) | -1.14 | -2.19 | 0.0665 (inactive)
CO[C@H]1COC(=O)CC=C[C@H](C)[C@@H](NS(=O)(=O)c2ccc(C)cc2)COC(=O)CC=C[C@@H]1C | 0.368 | 0.902 | 0.605 | -0.204 | 0.15 | -0.0318 | -1.58 (inactive) | 0.0791 | -1.17 | -0.0226 (inactive)
C=CCC(OC(C)=O)[C@@H]1[C@@H](N(Cc2cc3ccccc3o2)C(=O)Cc2ccc(F)cc2)c2cc(OCCCO)ccc2N1C(=O)Cc1ccc(OC)cc1 (stereo not given in full) | -0.382 | 0.569 | 0.585 | -0.0962 | 0.228 | 1.16 | -0.0927 (inactive) | 0.774 | -0.208 | 0.331 (inactive)
C#CCCCON=C1C[C@@H](O)[C@@H](O)[C@@H]2[C@@H]3C(=O)N(c4cccc(Oc5ccccc5)c4)C(=O)[C@@H]3CC[C@@H]12 | -0.559 | 0.43 | -1.57 | -0.399 | -0.2 | 0.106 | 0.126 (inactive) | -0.56 | 0.835 | -0.248 (inactive)
C=C(/C(=C/C[C@H](OC(=O)c1ccncc1)c1ccc(OCCO)cc1)c1cnc2ccccc2c1)C(C)C | 1.31 | -0.122 | 0.0253 | -2.75 | -0.294 | 0.92 | -0.69 (inactive) | -0.815 | -0.0967 | 0.58 (inactive)
CCN1C(=O)[C@H]2[C@H]3[C@H](O)[C@H](O)CC(=NOC[C@@H](C)[C@H](OCc4ccccc4)C(C)C)[C@@H]3CC[C@H]2C1=O | -0.0364 | 0.387 | -0.755 | -1.76 | -1.24 | -1.39 | -2.19 (inactive) | -0.279 | -0.187 | -0.295 (inactive)
COC(=O)C1=C(C)[C@@H](O)[C@@H](C)[C@H](c2c(OC)c(OC)c(C)c(OC)c2OC)O1 | -0.501 | -0.63 | 0.287 | 0.631 | -0.976 | -0.206 | 0.657 (inactive) | 0.267 | -0.722 | -0.345 (inactive)
CC(C)=CCCC(C)=CCON=C1[C@H]2CCn3c(=O)n(Cc4cc5c(cc4Cl)OCO5)c(=O)n3[C@H]2[C@H](O)[C@@H]2O[C@H]12 | -0.305 | 0.123 | 0.42 | -0.918 | -0.497 | -0.298 | -0.992 (inactive) | -0.702 | 1.17 | -0.386 (inactive)
CCCCc1nc2c(c3c1C[C@H](C)OC3)CN(CCC(C)C)CC2 | 1.25 | -0.11 | 0.597 | 0.411 | -1.35 | 2.01 | -0.836 (inactive) | -0.0883 | 0.301 | 0.6 (inactive)
C=CC[C@@H]1C=C[C@H](ON=C(C)CCN2CCc3nc(CC)c(CC)cc3C2)[C@@H](CO)O1 | 1.36 | 1.06 | -1.47 | -0.727 | 0.121 | 3.09 | -1.31 (inactive) | 0.0868 | -0.587 | 0.097 (inactive)
CCCCCN1CC=CC23O[C@@H]4C=CCOC(=O)[C@@H]4[C@H]2C(=O)N(CCCCCCO)[C@@H]3C1=O (stereo not given in full) | -0.262 | -0.0159 | 0.63 | 1.04 | -0.534 | -0.429 | -0.574 (inactive) | -0.343 | -0.414 | 0.444 (inactive)
CC(C)=CCCC(C)=CCON=C1[C@H]2CCn3c(=O)n(C)c(=O)n3[C@H]2[C@H](O)[C@@H]2O[C@H]12 | 0.717 | -0.326 | 1.11 | 0.114 | -0.183 | 0.46 | -0.14 (inactive) | -0.2 | -0.731 | -0.83 (inactive)
CC(C)NC(=O)[C@@H]1c2ccccc2C(=O)N(CC23CC4CC(CC(C4)C2)C3)[C@H]1c1ccc(CO)cc1 | 1.39 | 0.885 | 1.29 | -0.0705 | 0.301 | 1.83 | -0.459 (inactive) | 0.433 | -0.624 | 1.18 (inactive)
CO[C@H]1COC(=O)[C@H](C)COC(=O)CC=C[C@@H](C)[C@H](OC)COC(=O)CC=C[C@@H]1C | 0.593 | -0.101 | 0.968 | 0.191 | -0.0736 | 0.69 | 0.0241 (inactive) | 0.405 | 0.601 | 0.239 (inactive)
CCCC[C@H]1OB(O)C[C@H]2C1=C(C)C[C@H]1C(=O)N(C)C(=O)[C@H]12 | -0.203 | -0.623 | -1.02 | -2.27 | -0.848 | -1.79 | -0.467 (inactive) | 0.391 | 0.203 | -0.794 (inactive)

— PubChem BioAssay
